Experimental data taken from the supplement of paper PMC3656093.
± gives the standard deviation of the averaged measurements. In all, about 1,900 compounds were measured (“CD40L-induced NF-kB luciferase activity, plate-corrected, relative to DMSO (0) and IKK inhibitor VII (-100) controls”: median about 0.032, lowest 2% from about -26 on). Shown is part of a subset that was picked to be rich in the lowest values.

Each compound was assayed on BL2-NFkB-Luc (assay: CD40L-induced NF-kB luciferase activity, plate-corrected, relative to DMSO (0) and IKK inhibitor VII (-100) controls (% normalized activity); higher = more NF-kB reporter activity (less inhibition)). Conditions: 9.4 µM; stimulus: tCD40L 64 ng/ml; 4.5 h.
Procedure: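 BL2 B cells with a stable NF-kB response-element luciferase reporter (BL2-NFkB-Luc), 384-well. Cells were pre-incubated with compound at 9.4 uM for 1 h at 37 C, then stimulated with 64 ng/ml trimerized CD40L for 4.5 h; luciferase was read with Steady-Glo. Signal was normalised per plate in Genedata (median DMSO neutral control = 0, median IKK inhibitor VII at 50 uM = -100) with Assay Median plate-pattern correction; duplicate plates.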

Row | SMILES | CD40L-induced NF-kB luciferase activity
1 | COc1ccc(OCC(=O)N2c3ccc(C)cc3C3CN(C)CCC32)cc1 (stereo not drawn) | 0.261 ± 0.6
2 | CCCC[N+]1(C)[C@@H]2CC(OC(=O)[C@H](CO)c3ccccc3)C[C@H]1[C@@H]1O[C@@H]12 (stereo partly drawn) | -0.479 ± 2.2
3 | C[C@H]1OC[C@@H](C[N+](C)(C)C)O1 | -0.99 ± 1.9
4 | CC12CC[C@H]3[C@@H](CCC4(O)C[C@H](O)CCC34C=NNC(=O)Cc3ccccc3)C1(O)CCC2C1=CC(=O)OC1 (stereo partly drawn) | -1.26 ± 0.48
5 | O=C1CSC2N1CCNC21CCCCC1 (stereo not drawn) | -1.57 ± 5.5
6 | CN[C@H](C)[C@H](O)c1ccccc1 | -2.12 ± 1.3
7 | C[C@@H]1O[C@@H](O[C@H]2C[C@@H](O)[C@]3(CO)[C@H]4[C@H](O)C[C@]5(C)[C@@H](C6=CC(=O)OC6)CC[C@]5(O)[C@@H]4CC[C@]3(O)C2)[C@H](O)[C@H](O)[C@H]1O | -78.94 ± 0.33
8 | c1ccc2c3c([nH]c2c1)CNCC3 | -0.0865 ± 4.1
9 | COc1cc([C@@H]2c3cc4c(cc3[C@H](O)[C@H]3COC(=O)[C@H]23)OCO4)cc(OC)c1OC | -50.7 ± 3
10 | CC[C@H]1CN2CCc3cc(OC)c(OC)cc3[C@@H]2C[C@@H]1C[C@H]1NCCc2cc(OC)c(OC)cc21 | -93.93 ± 0.21
11 | COc1ccc(CN2CC3CC(C2)c2cccc(=O)n2C3)cc1OC (stereo not drawn) | -5.62 ± 3.4
12 | CC(C)C[C@H]1C(=O)N2CCC[C@H]2[C@]2(O)O[C@](NC(=O)[C@@H]3C=C4c5cccc6[nH]c(Br)c(c56)CC4N(C)C3)(C(C)C)C(=O)N12 (stereo partly drawn) | 3.22 ± 1.5
13 | C[C@@H]1O[C@@H](O[C@H]2C[C@@H](O)[C@]3(CO)[C@H]4[C@H](O)C[C@]5(C)[C@@H](C6COC(=O)C6)CC[C@]5(O)[C@@H]4CC[C@]3(O)C2)[C@H](O)[C@H](O)[C@H]1O (stereo partly drawn) | 2.54 ± 3.8
14 | COc1ccc(CCN2CCC(Nc3nc4ccccc4n3Cc3ccc(F)cc3)CC2)cc1 | -4.18 ± 3.9
15 | Cc1ccc2c(c1)C1CN(C)CCC1N2C(=O)Nc1cccc(Cl)c1 (stereo not drawn) | -6.16 ± 2.1
16 | CCN(CC)C(=O)N[C@H]1C[C@@H]2c3cccc4[nH]cc(c34)C[C@H]2N(C)C1 | -15 ± 8.3
17 | CC(C)C[C@H](NC(=O)[C@@H]1CCCN1C(=O)[C@@H](N)Cc1ccc(O)cc1)C(=O)NCC(N)=O | -28.7 ± 4.1
18 | C[C@]12CCC(=O)C=C1CCC1C2CC[C@@]2(C)C1CC[C@@]2(O)CC#N (stereo partly drawn) | -0.607 ± 3.7
19 | O=C1C(=O)c2ccccc2-c2ccccc21 | -94.61 ± 0.41
20 | CN(C)[C@@H]1C(=O)C(C(N)=O)C(=O)[C@@]2(O)C(=O)C3C(=O)c4c(O)cccc4[C@@](C)(O)[C@H]3[C@H](O)[C@@H]12 (stereo partly drawn) | 0.102 ± 0.97
21 | c1ccc2c(c1)[nH]c1cnccc12 | -5 ± 7.4
22 | CC12CN3CC(C)(CN(C1)C3c1cccs1)C2O (stereo not drawn) | -2.02 ± 2.9
23 | CC(C)(C)NCC(O)c1cc(Cl)c(N)c(Cl)c1 (stereo not drawn) | -3.51 ± 17
24 | CN1C2CCC1CC(OC(=O)c1ccc(Cl)cc1)C2 (stereo not drawn) | -2.24 ± 2.5
25 | CN1[C@@H]2CC[C@H]1CC(OC(=O)C1C=Nc3ccccc31)C2 (stereo partly drawn) | -2.21 ± 6.7
26 | CCC1(c2ccccc2)C(=O)N(COC)C(=O)N(COC)C1=O | -30.1 ± 1.2
27 | CCCC(=O)OCC[N+](C)(C)C | -5.48 ± 4.7
28 | O=C1C=Cc2ccccc2C1=O | 4.88 ± 5.5
